The structures appear in SMILES notation. About 83,000 compounds went through this panel and 20% of them were active in at least one assay; those are over-represented in the sample as a whole.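 Single-concentration screen, 48 h exposure, 96-well plates. Endpoint: percent growth. Below 10 = active.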 Values without a mark were called inactive. Active and inactive are the calls of the source.

For 27 molecules, growth results are on record in PubChem BioAssay (NCI).

What all share (test): NCI-60 one-dose screen, 48 h (100 = growth as untreated, 0 = no growth, -100 = all killed)
Conditions in all cases: 10 µM unless noted

The subject of test [1] is DU-145 prostate.
In test [2] the test system is K-562 leukemia.
In test [3] the test system is MALME-3M melanoma.
Test [4] concerns MDA-MB-231 breast.
Test [5] deals with RXF 393 renal.
Test [6] has as its system SF-268 CNS.
Test [7] concerns SF-295 CNS.
Test [8] has as its system SF-539 CNS.
In test [9] the test system is UACC-257 melanoma.
Test [10] relates to M14 melanoma.

As to `CCSc1nc(NC)c2cc(-c3ccc(C(F)(F)F)cc3)ccc2n1`, the growth in test [1] is 105%; in test [2] it was 105%; in test [3], 96.9%; in [4], 90.3%; in test [5], 90.5%; in test [6] it was 103%. In addition, the growth in [7] was 102%; in [8], 103%; in test [9], 106%; in [10], 96.5%.

As to `O=C1N[C@@H]2NC(=[N+]3CCOCC3)N[C@@H]2N1`, the growth in [1] was 114%; in test [2] it was 98.6%; in test [3] it was 92.9%; in test [4], 103%; in test [5], 116%; in test [6], 100%. For the same molecule, the growth in [7] was 99.9%; in test [8], 98.2%; in test [9], 109%; in [10] it was 102%.

Consider `O=[N+]([O-])/C(=C/C=C/c1ccccc1)c1ccccc1`, for which the growth is 26% in test [1]; 24.4% in test [2]; 96.1% in test [3]; 61.7% in test [4]; 35.4% in test [5]; 35.3% in test [6]. The growth in test [7] is 91.5%; in test [8] it was 36.8%; in test [9], 77%; in test [10], 37.8%.

In the case of `CCCCNC(=O)Oc1ccc(/C(=C(/CC)Cc2ccccc2)c2ccc(OCCN3CCCCCC3)cc2)cc1`, the growth was 49.9% in [1]; -24.8% (active) in [2]; -58.3% (active) in test [3]; 43.3% in test [4]; 16.7% in [5]; 61% in test [6]. For the same molecule, the growth in test [7] was 91.9%; in test [8] it was -30.2% (active); in test [9] it was 34.3%; in [10], -19.3% (active).

Regarding `C=C(C)[C@@H]1CC[C@]2(C(=O)OC)CC[C@]3(C)[C@H](CC[C@@H]4[C@@]5(C)C/C(=C/NC(N)=S)C(=O)C(C)(C)[C@@H]5CC[C@]43C)[C@@H]12`, the growth in [1] was 86.3%; in test [2], 73.6%; in test [3], 119%; in test [4], 98.5%; in [5], 99.8%; in test [6], 95.8%. In addition, the growth in [7] was 99.4%; in test [8], 85.6%; in test [9] it was 100%; in [10], 87.9%.

Turning to `CCN(CC)c1nc(SCc2ccccc2Cl)ncc1C`, the growth is 109% in test [1]; 97.7% in test [2]; 115% in test [3]; 80.3% in test [4]; 99.6% in [5]; 113% in [6]. Besides, the growth in test [7] is 97.3%; in test [8], 129%; in test [9] it was 106%; in test [10], 114%.

Take `O=C(Nn1c2c(sc1=Nc1ccccc1)C(=O)c1ccccc1C2=O)c1cc2ccc1CCc1ccc(cc1)CC2`: the growth in test [1] is 71.7%; in test [2], 77.8%; in [3] it was -69.3% (active); in [4] it was 40%; in [5] it was 70.7%; in [6], 67.7%. In addition, the growth in [7] is 87.8%; in test [8], 92.6%; in test [9], 62.4%; in test [10] it was 4.14% (active).

Take `N#Cc1c(-c2ccc(Cl)cc2)nc(NN=Cc2cccc(O)c2)nc1N1CCOCC1`: the growth is 63.4% in [1]; 45.1% in [2]; 104% in test [3]; 95.9% in test [4]; 24.1% in test [5]; 81.9% in test [6]. Further, the growth was 97.1% in test [7], 67.8% in test [8], 86.5% in test [9] and 66.6% in test [10].

With `COc1ccc(/C(C)=C(/c2ccc(OCCCN(C)C)cc2)c2ccc(OC(=O)Cc3ccccc3)cc2)cc1`, the growth in test [1] is 94.2%; in [2], 11.9%; in test [3], 95%; in test [4], 59.7%; in test [5], 67.8%; in [6], 76%. In addition, the growth is 51.3% in test [7], 76.1% in test [8], 82.1% in test [9] and -19.6% (active) in test [10].

`O=C(Cn1cc(CN2CCCCCC2)nn1)Nc1ccc2c(ccn2Cc2ccccc2)c1`: the growth is 101% in test [1]; 79.5% in test [2]; 91.1% in test [3]; 86% in test [4]; 91.4% in test [5]; 93.6% in test [6]. Further, the growth in [7] was 99.6%; in [8], 92.6%; in [9], 101%; in [10] it was 94.1%.

For `CC(C)=NNc1ccccn1`, the growth in [1] is 48.4%; in test [2], 59.2%; in test [3], 48.5%; in test [4], 36.4%; in [5], 69.8%; in test [6], 43.7%. In addition, the growth is 67.6% in test [7], 43.5% in test [8], 11.9% in test [9] and 35.8% in test [10].

As to `CC12CCC3c4ccccc4CCC3(CO1)C2` (stereo not given), the growth in test [1] is 121%; in test [2], 99.9%; in test [3], 95.1%; in test [4] it was 124%; in [5], 93.4%; in [6], 107%. For the same molecule, the growth in test [7] was 77.2%; in [8] it was 104%; in test [9], 110%; in test [10] it was 128%.

Take `C1=CN2CC(c3ccccc3)=NNC2c2ccccc21` (stereo not given): the growth in test [1] is 113%; in [2], 48.6%; in [3] it was 80.4%; in [4], 63.4%; in test [5], 90%; in test [6], 106%. The growth was 104% in test [7], 92.6% in [8], 97.1% in test [9] and 94.1% in [10].

As to `Cc1nc(-c2ccccc2)cc2c(O)c(C(=O)NN)[nH]c(=O)c12`, the growth in test [1] is 115%; in test [2], 104%; in test [3], 229%; in test [4] it was 102%; in test [5] it was 101%; in test [6], 96.2%. Also, the growth was 111% in test [7], 100% in test [8], 118% in test [9] and 101% in test [10].

In the case of `CC(C)=CCC[C@](C)(O)[C@H]1CC[C@]2(C)[C@@H]1CC[C@@H]1[C@@]3(C)Cc4nccnc4C(C)(C)[C@@H]3CC[C@]12C`, the growth in test [1] is 70.9%; in test [2], 63.2%; in test [3], 66.4%; in test [4], 74.4%; in [5] it was 94.3%; in test [6] it was 86.5%. In addition, the growth is 95.2% in test [7], 76.3% in [8], 75.7% in [9] and 71.4% in [10].

With `CCCCOC(=O)OCc1cc(=O)c(O)co1`, the growth in test [1] was 113%; in test [2], 97.4%; in test [3] it was 102%; in [4], 114%; in test [5] it was 113%; in test [6], 105%. The growth in test [7] was 96.3%; in test [8], 100%; in [9] it was 104%; in [10], 106%.

`N#CC1=C(N)Oc2c(sc3c(F)cccc23)C1c1ccc(F)cc1` (stereo not given): the growth is 16.6% in test [1]; 11.1% in [2]; 56.3% in test [3]; 39.6% in [4]; -16.5% (active) in [5]; 54.4% in test [6]. The growth in [7] was 14.6%; in [8] it was -14.3% (active); in test [9], 60.5%; in test [10] it was 0.877% (active).

`Cc1ccc2c(n1)C(=O)c1[nH]c3ccccc3c1C2=O`: the growth in test [1] is -86.1% (active); in test [2], 44.9%; in test [3], -80.4% (active); in test [4] it was 32.1%; in test [5] it was 62.7%; in test [6], 66.3%. The growth in test [7] is 0.15% (active); in test [8], 43%; in test [9] it was 13.7%; in test [10], -39.9% (active).

Turning to `Clc1ccc2c(c1)N(c1ncnc3ccc(-c4cnc5[nH]ncc5c4)cc13)CC2`, the growth in [1] is 22.4%; in test [2] it was 51.1%; in test [3], 40.2%; in test [4], 27.3%; in test [5], -10.5% (active); in test [6], 35.1%. The growth in test [7] is 23.1%; in test [8] it was 24.9%; in [9] it was 44.3%; in [10] it was 43.4%.

`Cc1ccc(-c2cc(-c3ccc(Cl)cc3)nc(NC(=O)c3cccnc3)n2)cc1`: the growth is 106% in test [1]; 87.6% in [2]; 111% in test [3]; 91.3% in test [4]; 94.1% in test [5]; 97.6% in test [6]. Besides, the growth in [7] is 103%; in test [8], 106%; in [9], 121%; in test [10] it was 109%.

As for `Cc1ccc(Sc2nnc(/N=C3\C(=O)Nc4ccccc43)s2)cc1`, the growth in [1] is 114%; in [2] it was 95.5%; in test [3], 102%; in test [4], 104%; in [5], 120%; in [6] it was 98.9%. The growth was 105% in test [7], 101% in test [8], 94.2% in test [9] and 101% in test [10].

Consider `COc1ccc2c3c([nH]c2c1)C(=O)c1nc(C)ccc1C3=O`, for which the growth in test [1] was -73.2% (active); in test [2], 40.7%; in test [3], -61.8% (active); in [4] it was 49.8%; in test [5], 69.9%; in test [6], 69.5%. In addition, the growth in test [7] is 45.8%; in [8], 54.8%; in test [9], 32.7%; in [10] it was 19%.

For the molecule `O=C1NCCC12CCN(c1c(Cl)cncc1-c1ccc(O)cc1)CC2`, the growth is 108% in [1]; 97.9% in test [2]; 117% in test [3]; 102% in test [4]; 87.9% in test [5]; 82.5% in [6]. Also, the growth is 101% in [7], 83.7% in test [8], 86.7% in test [9] and 114% in [10].

As to `O=C(NNc1nccc(Nc2ccc(S(=O)(=O)Nc3ccncc3)cc2)n1)c1ccccc1`, the growth in test [1] was 105%; in test [2], 107%; in [3], 103%; in test [4], 90.9%; in test [5], 109%; in test [6] it was 95.3%. The growth in [7] is 104%; in [8], 115%; in [9] it was 107%; in [10] it was 91.9%.

As for `CCCCCCCCn1ccc2cc(NC(=O)Cn3cc(CN4CCCCC4)nn3)ccc21`, the growth in [1] was 52.2%; in test [2] it was -13.5% (active); in [3], -88.3% (active); in test [4] it was -37.1% (active); in test [5], -72% (active); in test [6], 21.3%. Further, the growth was -66.5% (active) in [7], -42.3% (active) in [8], -49.5% (active) in [9] and -79.8% (active) in test [10].

Regarding `O=C1C(Cl)=C(Oc2ccccc2)C(=O)c2ccccc21`, the growth in test [1] was 122%; in test [2], 37.2%; in test [3] it was 76.3%; in [4], 81.4%; in test [5], 96.8%; in test [6], 79.3%. The growth is 76.6% in [7], 75.2% in test [8], 89.9% in [9] and 96.2% in [10].

For `COC(=O)c1n[nH]c2ccc3nc(-c4cn[nH]c4C(F)(F)F)c4c(c3c12)CCCC4`, the growth in [1] is 49.1%; in [2], 72.9%; in test [3] it was 28.9%; in test [4], 38.6%; in test [5], 37.9%; in test [6], 54.8%. Also, the growth is 48.7% in test [7], 27.4% in test [8], 28.9% in [9] and 11% in test [10].
